These results are taken from PubChem BioAssay (NCI).

The structures appear in SMILES notation. About 83,000 compounds went through this panel and 20% of them were active in at least one assay; those are over-represented in the sample as a whole.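 Activity criterion: percent growth below 10, measured after cells in 96-well plates were exposed to a single compound concentration for 48 hours.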 Calls of active or inactive are those of the source.

The assay deals with MDA-MB-468 breast. The assay can be described thus: NCI-60 one-dose screen, 48 h (100 = growth as untreated, 0 = no growth, -100 = all killed). The settings on record: 10 µM unless noted.
`Cc1cc2cn3c4ccc(O)cc4[nH]c(=O)c3c2cc1C`: the growth is -28.2% (active).
To `O=C1c2c(c3c4cc(F)ccc4oc3c3[nH]c4ccccc4c23)C(=O)N1O` belongs -5.83% (active).
To `COc1cccc(-c2nc(SCC(=O)Nc3ccc(C(=O)/C=C/c4ccc(OC)c(OC)c4)cc3)[nH]c(=O)c2C#N)c1` belongs 65.7% (inactive).
`C1=C(c2ccccc2)c2ccccc2C1`: the growth was 100% (inactive).
To `CCN1C(=O)N(CC)C2Nn3c(s/c(=C4\C(=O)N(C(C)C)c5ccccc54)c3=O)=NC21` (centres undefined) belongs 9.33% (active); to `Oc1c(Cl)cc(Cl)c2ccc(Cn3cc(-c4ccc(C(F)(F)F)cc4)nn3)nc12`, 39.6% (inactive); to `COC(=O)C(C)NS(=O)(=O)/N=C1\NC(=O)NC1=C(Cl)Cl` (centres undefined), 91.4% (inactive).
To `CCCCCC(=O)c1ccc(OCCCN2CCN(C(=O)OCC)CC2)cc1` belongs 47.5% (inactive); to `CN1C(=O)N2CN3CCCN(C3)CN3C(=S)NC1C23` (centres undefined), 102% (inactive); to `O=C(/C=C/c1ccccc1)n1c(-c2ccccc2)nc2ccccc21`, 98.2% (inactive).
To `CSc1nc(=O)n(Cc2ccc(Cl)cc2)c(=O)[nH]1` belongs 121% (inactive); to `Cc1cc(CO)c(O)c(CO)c1`, 106% (inactive).
For the compound `O=C1CC2(CCOCC2)Oc2ncccc21`, the growth was 30.4% (inactive).
To `COc1ccc(C(=O)OC2C(OC3C(O)COC(O[C@H]4C[C@H]5[C@@H]6CC=C7C[C@@H](O)CC[C@]7(C)[C@H]6CC[C@]5(C)[C@H]4[C@H](C)C(=O)CCC(C)C)C3OC(C)=O)OCC(O)C2O)cc1` (some centres undefined) belongs -34.1% (active).
